DT40 TDP1 no CPT = qHTS for Inhibitors of human tyrosyl-DNA phosphodiesterase 1 (TDP1): qHTS in cells in absence of CPT; DT40 Tdp1-/- hTDP1 cells, no CPT, ATP luminescence, 48 h; actives 15% (n = 420,000); Potency, µM (top dose mostly 46.2 µM), without a hit: at the top dose activity change, negative = growth inhibition, usual class: inhibitors; note: % is set by controls: 0 for no effect and ±100 for the full control effect; nearly all actives have a fitted effect of over 55% in size
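Camptothecin absent (DMSO only). Human TDP1-complemented DT40 knockout cells, 400 cells/well, 37 °C for minimum 48 hr; ATP measured via CellTiter-Glo, 30 min dark incubation, luminescence.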
ClpP mod = qHTS Assay for Activators of ClpP | ATP-dependent Clp protease proteolytic subunit (Bacillus subtilis (strain 168)), P80244 | purified B. subtilis ClpP, FRET peptide cleavage, 20 min | Potency, µM (highest dose often 57.5 µM), for inactives: top-dose activity change, negative = active | actives 1.9% (n = 340,000) | AID 651965, 2013; active = well fitted falling curve with a large enough effect; inconclusive = small, poorly fitted or top-dose-only effect; inactive = no such curve, though single readings can be large or run the other way; note: the source files actives as falling curves though it sought activators and does not explain the sign; nearly all actives have a fitted effect of over 65% in size
Target sequence (P80244 whole entry, looked up): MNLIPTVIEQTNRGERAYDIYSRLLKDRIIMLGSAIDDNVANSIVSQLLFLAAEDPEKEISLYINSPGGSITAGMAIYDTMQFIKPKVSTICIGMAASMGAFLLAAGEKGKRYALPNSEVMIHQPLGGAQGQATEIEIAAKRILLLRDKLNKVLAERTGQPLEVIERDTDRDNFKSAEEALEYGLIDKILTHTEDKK
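Buffer: 100 mM Tris/HCl pH8, 100 mM KCl, 0.05% low protease BSA, 2.5% glycerol, 0.01% Tween-20. ClpP 10 microg/mL final; 20 min RT; delta FRET normalized to ADEP and DMSO controls.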
TDP1 inh = blocks human tyrosyl-DNA phosphodiesterase 1; AID 485290; actives 0.28% (n = 350,000); Potency, µM (top dose mostly 130 µM), without a hit: at the top dose activity change, negative = inhibition, actives largely listed as inhibitors; Q9NUW8; recombinant TDP1, AlphaScreen DNA substrate cleavage; note: % is set by controls: 0 for no effect and ±100 for the full control effect; nearly all actives have a fitted effect of over 40% in size
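Steps: enzyme plus compound, 15 min RT; add biotin/phosphotyrosine-FITC oligonucleotide (15 nM final), react 5 min; add donor/acceptor beads (10 ug/ml final), 10 min; read AlphaScreen. Tdp1 at 1 nM final.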
DT40 TDP1 CPT = DT40-hTDP1 cell growth loss with CPT. Potency, µM (series often up to 46.2 µM), without a hit: top-dose activity change, negative = growth inhibition, actives largely listed as inhibitors. AID 686979. actives 12% (n = 420,000). chicken DT40 Tdp1-/-;hTDP1 cells + 20 nM CPT, ATP luminescence, 48 h; note: % is set by controls: 0 for no effect and ±100 for the full control effect; nearly all actives have a fitted effect of over 55% in size
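Cell growth measured by CellTiter-Glo luminescence after a minimum 48 h, 37 C compound exposure with 20 nM CPT in Tdp1-knockout DT40 cells stably expressing hTDP1, seeded 400/well; qHTS titration format.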
The depositor's hits bear a star; ? = inconclusive; . = not tested or not shown; ! = a repeat was not active; [ ] = another dose, or the depositor's remark. Compounds with a hit are over-represented: about 17% of the library has one in this group of screens. Unless noted, calls come from the whole dose curve; as a rule, active = well fitted curve in the direction sought with a large enough effect; inconclusive = small, poorly fitted or top-dose-only effect, or another doubt; inactive = no such curve, though single readings can be large; an effect the other way counts as inactive or inconclusive. Potency is the fitted concentration of half-maximal effect.

SMILES	DT40 TDP1 no CPT	ClpP mod	TDP1 inh	DT40 TDP1 CPT
Cc1ccc2nc(-c3cccc(SC4CCCCC4)c3)c(NCc3ccccc3)n2c1	18µM*	4%	1%	26µM*
COC(=O)c1ccc(CN2C(=O)c3ccccc3C2=O)cc1	0%	-12%	2%	5%
CC(C)CN(CC(C)C)C(=O)C1CCCN(S(=O)(=O)c2ccc3c(c2)oc(=O)n3C)C1 (stereo not drawn)	-19%	2%	6%	-13%
Nc1c(-c2nc(-c3ccccc3)no2)nnn1CC(=O)Nc1ccccc1	-26%	7%	-3%	-36%
COc1ccc(C(=O)NCC(c2cccnc2)N2CCN(c3ccccc3OC)CC2)cc1OC (stereo not drawn)	?	-3%	0%	21µM*
O=C(COC(=O)c1ccccc1C(=O)c1ccccc1)Nc1ccc(SC(F)F)cc1	?	-3%	-1%	?
Cc1ccnc(SCC(=O)c2ccc([N+](=O)[O-])cc2)n1	-10%	16µM*	3%	-7%
Cc1cc(C)nc(SCc2c(F)cccc2Cl)n1	-10%	-1%	-8%	1%
COc1ccc(C(CNC(=O)c2ccc(-c3ccccc3)cc2)N(C)C)cc1OC (stereo not drawn)	?	.	10%	?
CC(C)c1ccc(OCC(=O)NNC(=S)NC(=O)C2CC2)cc1	15µM*	-1%	3%	?
Cc1ccc(CSc2nnc(-c3ccc4c(c3)OCO4)o2)cc1	-24%	35%	6%	-6%
O=C(NC(=S)Nc1ccc2oc(=O)ccc2c1)c1cccc(Cl)c1	?	.	4%	-22%
Fc1cc(F)cc(Nc2nc(NC3CCCC3)nc(C3CO3)n2)c1 (stereo not drawn)	.	.	2%	.
COc1ccc(OC)c(CNC(=O)c2ccc(C)c(NC(=O)c3nsc4ccccc34)c2)c1	?	0%	8%	18µM*
Cc1ccc2nc(SCc3nc4c(cnn4-c4ccccc4)c(=O)[nH]3)[nH]c2c1	16µM*	-1%	3%	21µM*
O=C(Nc1ccc(Oc2cccnc2)cc1)C1CCCCN1Cc1ccc(CO)o1 (stereo not drawn)	-42%	-3%	1%	-32%
Nc1nc(N)c(S(=O)(=O)c2ccccc2)c(Nc2ccc(Br)cc2)n1	.	-30%	7%	.
COc1ccc(N=Nc2nc(-c3ccccc3)c(-c3ccccc3)[nH]2)cc1	16µM*	1%	12%	?
COCCNc1nc(NCc2ccccc2OC)c2cnn(C)c2n1	?	-12%	4%	?
CCCCNC(=O)/C(C#N)=C/c1ccc(-c2ccc(S(=O)(=O)N3CCOCC3)cc2)o1	10µM*	-5%	3%	7.3µM*
COc1ccc(S(=O)(=O)Nc2cccc3cccnc23)cc1	.	.	-2%	.
CCOC(=O)C1(C)CCN1C(=O)c1ccc(SC(F)(F)F)cc1 (stereo not drawn)	?	0%	.	18µM*
N#Cc1c(N)n(CCNC(=O)c2ccc(Cl)cc2)c2nc3ccccc3nc12	?	3.2µM*	6%	-1%
FC(F)(F)c1cccc(-n2cc(-c3ccccc3)c3c(N4CCCCC4)ncnc32)c1	23µM*	0%	5%	?
COc1ccc(C(=O)N(Cc2ccc(C(C)C)cc2)C2CCS(=O)(=O)C2)cc1 (stereo not drawn)	15µM*	0%	1%	?
SMILES	DT40 TDP1 no CPT	ClpP mod	TDP1 inh	DT40 TDP1 CPT
CCC(CC)c1nnc(NC(=O)c2cccc(S(=O)(=O)N3CCc4ccccc43)c2)s1	?	-3%	2%	?
Cc1ccc(S(=O)(=O)N(C)C[C@@H]2Oc3ccc(NC(=O)CCC(F)(F)F)cc3CC(=O)N([C@@H](C)CO)C[C@@H]2C)cc1	5.8µM*	1%	1%	4.1µM*
O=C(N/N=C/c1cc(Cl)ccc1O)c1ccncc1	3.3µM*	1%	13%	5.8µM*
FC(F)(F)c1nnc2c(Sc3ccccn3)nc3ccccc3n12	4.6µM*	-2%	6%	5.2µM*
CC1CCc2nc3ncn(Cc4ccc(Cl)cc4)c(=O)c3cc2C1 (stereo not drawn)	23µM*	-3%	-1%	18µM*
Cc1c(C(=O)Nc2cccc(F)c2)cnn1-c1ccccc1	15µM*	1%	.	18µM*
CN(c1ccccc1)S(=O)(=O)c1cccc(C(=O)Nc2ccc3c(c2)CCC3)c1	2.6µM*	1%	2%	5.2µM*
CCN(CC)CCOc1ccc(/C(=C(\Cl)c2ccccc2)c2ccccc2)cc1	15µM*!	-6%	14%[56.1 µM]	?
NC1=NC[C@@H](CC2CCCCC2)N1CCc1cc(C(F)(F)F)cc(C(F)(F)F)c1	3.7µM*	3%	2%	3.3µM*
O=C(CCc1cccnc1)NCC1Cc2cccc(-c3ncccn3)c2O1 (stereo not drawn)	11%	.	.	3%[9.04 µM]
COc1cccc(-c2ccc(O)c(CNCc3cccc4ccccc34)c2)n1	-19%	.	.	-6%
OC(COc1ccccc1)CN1CCCCC1 (stereo not drawn)	5%	32µM*	.	-7%
CNC(=S)N1N=C(c2ccc(C)cc2)CC1c1ccc(Cl)cc1 (stereo not drawn)	10µM*	-3%	4%	13µM*
CCOC(=O)Cn1nc(-c2ccc(F)cc2)cc(Cc2ccccc2)c1=O	-3%	-4%	.	-23%
O=C1C=CC(=Nc2ccc(F)cc2)O1	4.6µM*	.	.	2.3µM*
CCOc1ccc(/C=N/N2C(=O)C(CC(=O)Nc3ccc(F)cc3F)SC2=NC)cc1OC (stereo not drawn)	?	1%	8%	?
O=C(CC1NCCc2ccccc21)Nc1ccccc1 (stereo not drawn)	4%	.	5%	3%
CCC1CN(C(=O)N2CCC(C(=O)NCCc3ccccc3OC)CC2)c2ccccc2O1 (stereo not drawn)	13µM*	1%	1%	?
O=C(Nc1cccc(Cl)c1)c1cccc(Oc2ccc([N+](=O)[O-])cc2Cl)c1	?	-2%	3%	?
